About 83,000 compounds went through this panel and 20% of them were active in at least one assay; those are over-represented in the sample as a whole.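 Assay: single dose, 48 h. Readout: percent growth (0 = no net growth; negative = cell death). Active: <10.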 Activity calls are given as the source filed them.
Columns and labels:
Assay in all cases: NCI-60 one-dose screen, 48 h (100 = growth as untreated, 0 = no growth, -100 = all killed)
Conditions in all cases: 10 µM
RPMI-8226 leukemia = system: RPMI-8226 leukemia
OVCAR-8 ovarian = system: OVCAR-8 ovarian
OVCAR-5 ovarian = system: OVCAR-5 ovarian
OVCAR-4 ovarian = system: OVCAR-4 ovarian
SK-OV-3 ovarian = system: SK-OV-3 ovarian
IGROV1 ovarian = system: IGROV1 ovarian
OVCAR-3 ovarian = system: OVCAR-3 ovarian
HS 578T breast = system: HS 578T breast
NCI/ADR-RES ovarian = system: NCI/ADR-RES ovarian
T-47D breast = system: T-47D breast
BT-549 breast = system: BT-549 breast
MDA-MB-435 melanoma = system: MDA-MB-435 melanoma
SW-620 colon = system: SW-620 colon
MCF7 breast = system: MCF7 breast
HCT-116 colon = system: HCT-116 colon
HCC-2998 colon = system: HCC-2998 colon
KM12 colon = system: KM12 colon
MDA-MB-468 breast = system: MDA-MB-468 breast

Measured: growth

CCC(C)S(=O)(=O)c1oc(-c2ccc(C)cc2)nc1S(=O)(=O)c1ccccc1 (centres undefined)
inactive: SK-OV-3 ovarian 65.5%
active: RPMI-8226 leukemia -44.5% | OVCAR-8 ovarian -65.8% | OVCAR-5 ovarian -91.3% | OVCAR-4 ovarian -83.7% | IGROV1 ovarian -92.9% | OVCAR-3 ovarian -81.1% | HS 578T breast -12.1% | NCI/ADR-RES ovarian -55.2% | T-47D breast -73.5% | BT-549 breast -13.3% | MDA-MB-435 melanoma -98.2% | SW-620 colon -38.6% | MCF7 breast -56.5% | HCT-116 colon -6.96% | HCC-2998 colon -84.6% | KM12 colon -65% | MDA-MB-468 breast -93.4%

CN1CCN(c2ccc(Nc3nc(N4CCN(S(=O)(=O)c5ccc(F)cc5)CC4)c4sccc4n3)cc2)CC1
active: RPMI-8226 leukemia -24.2% | OVCAR-8 ovarian -85% | OVCAR-5 ovarian -96.8% | OVCAR-4 ovarian -89.3% | SK-OV-3 ovarian -87.2% | IGROV1 ovarian -86.4% | OVCAR-3 ovarian -79% | HS 578T breast -47.7% | NCI/ADR-RES ovarian -83% | T-47D breast -62.7% | MDA-MB-435 melanoma -100% | SW-620 colon -63.8% | MCF7 breast -77.6% | HCT-116 colon -51.1% | HCC-2998 colon -90.7% | KM12 colon -74.8% | MDA-MB-468 breast -96.7%
inactive: BT-549 breast 65.2%

Cc1nc2c(cnn2-c2ccccc2)c(=O)n1-c1ccc(NC(=O)c2ccc(F)cc2)cc1
inactive: RPMI-8226 leukemia 35.2% | OVCAR-8 ovarian 63.7% | OVCAR-5 ovarian 97.9% | OVCAR-4 ovarian 40.1% | SK-OV-3 ovarian 111% | IGROV1 ovarian 73.5% | OVCAR-3 ovarian 85.4% | HS 578T breast 78.7% | NCI/ADR-RES ovarian 42.8% | T-47D breast 18% | BT-549 breast 46% | MDA-MB-435 melanoma 53.8% | SW-620 colon 76.5% | MCF7 breast 35.8% | HCT-116 colon 48.3% | HCC-2998 colon 79.9% | KM12 colon 64.1% | MDA-MB-468 breast 14.5%

From PubChem BioAssay (NCI)
